E coli growth-1: E. coli V3065 growth inhibition, primary screen, counter-screen for AddAB inhibitor project, absorbance, OD600; inhibition, % at 11.9 µM; 18 h; 330,000 tested, 0.27% active;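 active = inhibition above the campaign's mean inhibition across all tested compounds plus 3 SD, cut at about 9.9% in these data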;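 note: uninfected addAB+ strain grown without phage in ampicillin broth; 0% = DMSO wells and 100% = ciprofloxacin 0.95 µg/ml wells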
AddAB inh: growth inhibition of E. coli expressing H. pylori AddAB, primary screen, AddAB inhibitor project, absorbance | AID 435030, 2010 | 330,000 tested, 0.29% active | inhibition, % at 11.9 µM; in the data active = inhibition above about 12%;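 note: 0% = vehicle wells of infected cells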
Tat export inh: E. coli Tat export inhibitors, primary screen, MC4100, TorA-mCherry reporter, fluorescence, single point; inhibition, % at 10 µM; 340,000 tested, 0.036% active;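 active = mean replicate inhibition at least 50% and at least half of replicates individually reaching 50%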;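 note: exported cargo escapes ClpAP degradation while cytoplasmic cargo is degraded and loses fluorescence; 0% = median of neutral control wells and 100% = median of NaSCN control wells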
E coli growth-2: E. coli growth inhibition, primary screen, OD600 | OD600 absorbance (concentration not given with the values) | Escherichia coli growth, 23 h; stronger effect = lower value | 330,000 tested, 0.21% active;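 active = OD600 absorbance below the run mean of sample wells minus 3.6 SD, in any replicate, cut at about 0.56 in these data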
AI-2 QS mod: Vibrio harveyi AI-2 quorum sensing modulators, primary screen, JMH597 strain, luminescence/OD600 ratio | Vibrio harveyi JMH597 AI-2 luminescence/OD600 ratio, 9 h; stronger effect = lower value; strain lacks LuxN and CqsS sensors; 0 = neutral-control median | activity change, % at 7.5 µM | 300,000 tested, 0.4% active | AID 2094, 2009; in the data active = activity change below about -75%, passing the limit was not always enough;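 note: luminescence divided by OD600 gain over 9 h not by final OD600 alone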
phage Ecoli inh: growth loss of phage-infected E. coli, primary screen, RecBCD inhibitor project, absorbance, with phage, HTS; inhibition, % at 11.9 µM; 360,000 tested, 0.26% active; AID 651602, 2012; in the data active = inhibition above about 11%
AddAB conf: growth loss of phage-infected E. coli expressing H. pylori AddAB, confirmation, AddAB inhibitor project, absorbance, E. coli V3065, T4 phage, triplicate | shares compounds with AddAB inh | OD; T4 phage with gene 2 nonsense mutations | inhibition, % at 11.9 µM | 880 tested, 64% active;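 active = mean inhibition above a set limit taken from the earlier primary screen, cut at about 13% in these data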;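 note: higher means less bacterial growth since AddAB block lets phage replicate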
RecBCD counter: growth loss of RecBCD+ E. coli with mutant T4 phage, counter-screen for AddAB inhibitor project, absorbance, V66 E. coli; OD growth; 880 tested, 73% active; shares compounds with AddAB inh; inhibition, % at 11.9 µM;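 active = mean inhibition above the mean of solvent-only control wells plus 3 SD, cut at about 4% in these data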;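 note: optical density read after an 18 h incubation at 37 °C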
bact viab count: bacterial viability inhibition counter-screen, confirmation, counter-screen for AddAB inhibitor project, absorbance; shares compounds with AddAB inh; absorbance (AddAB counterscreen); inhibition, % at 11.9 µM; 880 tested, 35% active; AID 488956, 2010; in the data active = inhibition above about 25%
RecBCD conf: growth loss of phage-infected RecBCD+ E. coli, confirmation, RecBCD inhibitor project, absorbance, E. coli V66, T4 gene 2 phage. shares compounds with phage Ecoli inh. E. coli V66 + T4 2- phage, growth OD. inhibition, % at 11.9 µM. 890 tested, 45% active. AID 651982, 2013;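 active = mean inhibition over triplicates exceeding the hit threshold derived in the original primary screen, cut at about 11% in these data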
Ecoli viability: E. coli viability inhibition, counter-screen for RecBCD inhibitor project, absorbance, high throughput. inhibition, % at 11.9 µM. AID 651983, 2013. 890 tested, 29% active. shares compounds with phage Ecoli inh. absorbance (OD) growth; in the data active = inhibition above about 20%;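 note: E. coli strain V66 grown with compound alone and no phage infection; 0% = bacteria with DMSO vehicle only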
AddAB phage OD: growth loss of phage-infected AddAB-carrying E. coli, confirmation, counter-screen for RecBCD inhibitor project, absorbance, E. coli V3065, T4 phage | shares compounds with phage Ecoli inh | E. coli expressing H. pylori AddAB + T4 phage, OD growth; gene 2 mutant T4, recBCD-deleted host | inhibition, % at 11.9 µM | 890 tested, 45% active;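 active = mean inhibition above the solvent-only control wells' mean plus 3 SD, cut at about 22% in these data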;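 note: higher means less bacterial growth from phage killing when AddAB is blocked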
The depositor's hits bear a star; u = inconclusive; x = not tested or not shown; ! = not active in a repeat. This is a sample that favours compounds with a hit; in the whole collection about 0.79% have one here.

SMILES	E coli growth-1	AddAB inh	Tat export inh	E coli growth-2	AI-2 QS mod	phage Ecoli inh	AddAB conf	RecBCD counter	bact viab count	RecBCD conf	Ecoli viability	AddAB phage OD
O=C(NCCSc1c[nH]c2ccccc12)c1c(F)cccc1F	1	-1	2	0.65	27	0	x	x	x	x	x	x
COc1ccc(C2CC(=O)C=C(c3cccc4c3Oc3ccccc3S4)C2)cc1OC (configuration not stated)	x	x	x	0.73	x	x	x	x	x	x	x	x
ON=C(Cc1ccccn1)c1ccccc1	x	x	x	0.71	x	x	x	x	x	x	x	x
CN[C@@H]1[C@H](O)[C@H](NC)[C@H]2O[C@@]3(O)C(=O)C[C@@H](C)O[C@H]3O[C@@H]2[C@H]1O	34*	35*	119*	0.51*	2	52*	78*	47*	57*	58*	35*	75*
C=CCn1c(COc2ccc(Cl)cc2)nnc1SCC(=O)NN=Cc1cccc(O)c1	x	x	x	0.8	x	x	x	x	x	x	x	x
O=C1C2C3C=CC(C4CC34)C2C(=O)N1N=Cc1c[nH]c2ccccc12 (configuration not stated)	x	x	x	0.68	x	x	x	x	x	x	x	x
O=C(Nc1cc(Cl)ccc1-n1cncn1)c1ccc([N+](=O)[O-])o1	32*	99*	-7	0.58	-28	16*	92*	12*	57*	9	12	98*
O=c1[nH]c(=O)n(C2C[C@H](O)[C@@H](CO)O2)cc1C(F)(F)F (some centres not stated)	10*	14*	18	x	x	15*	38*	12*	15	20*	15	30*
COc1ccc(-c2oc3c(OC)c(OC)c(OC)c(O)c3c(=O)c2OC)cc1OC	8	13*	3	0.7	28	12*	8	4.1*	6	4	6	5
Cn1c(O)c(/C=N/NC(=O)c2cc3ccccc3cc2O)c2ccccc21	25*	23*	4	x	11	22*	25*	25*	22	19*	23*	30*
C#CCOCCOCCOCCNc1nc(N2CCN(C(=O)C(Cc3ccc(O)cc3)n3cc(C(N)CC(C)C)nn3)CC2)nc(N2CCN(C(=O)C(CCC(=O)O)n3cc(C(N)C(C)CC)nn3)CC2)n1 (configuration not stated)	x	x	x	0.7	x	x	x	x	x	x	x	x
CCN(CC)c1ccc(/C=N/NC(=O)c2nnn(-c3nonc3N)c2C(C)C)c(O)c1	20*	27*	-32	x	4	11*	11	16*	7	6	9	8
N#Cc1ccc(NC(=O)Nc2ccc(Cl)cc2)cc1	15*	16*	6	0.49*	-147*	13*	16*	18*	16	14*	17	20
CCc1cn([C@H]2C[C@H](O)[C@@H](CO)O2)c(=O)[nH]c1=O	14*	19*	20	x	u	12*	38*	11*	10	14*	8	23*
Cc1cc(Nc2ccccc2)nc(NCc2ccccc2)n1	4	4	0	0.6	-44	4	x	x	x	x	x	x

Screening results: PubChem, several laboratories
